# From PubChem
# RmlCD inh mix = inhibitors of RmlC and RmlD coupled enzymes. inhibition, % at 5.5 µM. 110,000 tested, 0.39% active. RmlC/RmlD coupled enzyme inhibition, 384-well mixture HTS; in the data active = inhibition above about 30%, passing the limit was not always enough
# YopH PTP inh = blocks Yersinia enterocolitica YopH tyrosine phosphatase; 140,000 tested, 0.16% active; inhibition, % (no concentration beside the values); fluorescence Ex485/Em525; in the data active = inhibition above about 50%
# Active calls of the source: *; i = inactive; · = no result shown. Sampled rows, rich in hits. Any-hit rate of the full collection: about 0.44%.
SMILES,RmlCD inh mix,YopH PTP inh
COc1ccc(N=C(NN)c2ccc3ccccc3n2)cc1,·,-19
CN(C(=O)COc1ccc(C(C)(C)C)cc1)C1CCS(=O)(=O)C1 (stereo unspecified),5,54*
O=C1C=C(NCCN2CCOCC2)C(=O)c2cnccc21,-14,101*
COc1ccccc1-c1c(C)nn2c(N3CCN(c4ccccc4OC)CC3)cc(C)nc12,-3,2
COc1ccc(N2CSC3=C(C#N)C(c4cc(OC)ccc4OC)CC(=O)N3C2)c(OC)c1 (stereo unspecified),6,69*
O=C(O)C1CC=CCC1C(=O)Nc1ccc2c(c1)OCCO2 (stereo unspecified),0,-38
CC(=O)[C@@H]1[C@@H](C(=O)c2ccc(C)cc2)[C@]2(C(=O)Nc3ccccc32)[C@H]2C=Cc3cc(F)ccc3N12,·,27
O=C(O)C1C2CCC(O2)C1C(=O)Nc1ccc(O)cc1 (stereo unspecified),·,-42
Cc1nn(Cc2ccccc2Cl)c(C)c1NC(=O)CSc1n[nH]c(C)c1[N+](=O)[O-],·,-12
Cc1ccc(NC(=O)C2(c3cccs3)CCOCC2)cc1C,·,-15
CCCCc1cc(=O)oc2cc(C)cc(OCC(=O)O)c12,25,-14
CC1CCN(CCOc2ccc(OCc3ccccc3)cc2)CC1,·,-8
COc1ccc(Cl)cc1NC(=O)C(C)N(C)Cc1cccc(Cl)c1Cl (stereo unspecified),·,-7
CCOC(=O)C1=C(C)NC2(O)c3ccccc3C(=O)C12O (stereo unspecified),0,68*
Cc1cc(C)n(CC(=O)N2c3ccccc3Sc3ccccc32)n1,5,-6
CCN(CC)c1ccc(NC(=O)COC(=O)COc2ccccc2[N+](=O)[O-])cc1,·,-11
CC1=CC2=NC(=O)CC(C)(C(=O)N(CC(=O)NC(C)(C)C)C3CCCC3)N2C=C1 (stereo unspecified),6,34
Cc1n[nH]c(=O)nc1Nc1ccc(O)cc1,8,-8
CCOc1cc(Cl)c(NC(C)=O)cc1OCC,·,-43
Cc1ccc(NC2=C(N3CCOCC3)C(=O)c3ccccc3C2=O)cc1,-2,89*
Cc1sc2ncnc(Sc3ccccc3C(=O)Nc3ccccc3Cl)c2c1C,·,-51
NC(=O)c1ccc(N=Cc2ccc([N+](=O)[O-])s2)cc1,·,92*
COc1ccc(C)cc1NC(=O)c1cnc2n(c1=O)CCS2,7,-13
N=c1c(-c2nc3ccccc3[nH]2)cc(C(=O)c2cccs2)nn1-c1ccc(Cl)cc1,-16,35
CCC12OC(=N)C(C#N)(C1C)C(C#N)(C#N)C(c1ccccc1)O2 (stereo unspecified),·,-13
SMILES,RmlCD inh mix,YopH PTP inh
Cc1cc2oc(=O)cc(CN3CCC(C)CC3)c2cc1Cl,-21,-40
CCOC(=O)N1CCC(NC(=O)c2cnn3c(C(F)(F)F)cc(-c4cccc(OC)c4)nc23)CC1,121*,·
Cc1cccc(OCCCCc2c(C)n[nH]c2C)c1,-3,70*
CCN(C(=O)c1coc(=O)c(Br)c1)c1ccc2c(c1)OCO2,124*,4
CCC1(CC)C(=O)C2=C3C1[C@H](C(=O)OC)CC(C(=O)OC)C[C@H]3[C@H]1C(=O)N(c3ccccc3)C(=O)[C@H]1[C@H]2C (stereo partly specified),-3,·
COc1ccc(N2CSC3=C(C#N)C(c4ccc(OC)c(OC)c4)CC(=O)N3C2)c(OC)c1 (stereo unspecified),13,60*
Cc1ccc(-c2csc3ncnc(N4CCN(C(=O)c5ccccc5)CC4)c23)cc1,-12,1
CCOC(=O)N1CCN(CC(=O)Nc2ccc(Oc3ccccc3)cc2)CC1,·,9
Cc1ccc(C2OC34CCCCCC3C(C#N)(C(=N)O4)C2(C#N)C#N)cc1 (stereo unspecified),·,-8
COC(=O)[C@@H]1C[C@@]2(Br)c3ccccc3N(S(=O)(=O)c3ccccc3)[C@H]2N1C(=O)OC,5,·
CCO[C@H]1OC(C(=O)N2CCN(C)CC2)=C[C@@H](C)[C@@H]1CCCO,-11,·
COc1ccc(C)cc1S(=O)(=O)N1c2ccccc2CC1C (stereo unspecified),4,-3
O=C(c1ccc(F)cc1)[C@@H]1[C@@H](C(=O)c2ccccc2)[C@@]2(C(=O)Nc3ccccc32)[C@H]2c3ccccc3C=CN12,·,83*
CC1CC(C)(C)NC(=S)N1CCCC(=O)N1CCN(c2ccccc2F)CC1 (stereo unspecified),·,-22
C=CCn1c(=N)n(CC(=O)c2ccc(Br)s2)c2ccccc21,·,-5
Oc1ccc(Nc2nc3ccccc3nc2Nc2ccc(O)cc2)cc1,93,70*
Cc1csc(NC(=O)C(F)(F)F)n1,·,-22
O=C(O)c1ccccc1SCC(=O)N1c2ccccc2Sc2ccccc21,·,60*
CCCCN(C(=O)NC(=O)C1=C(N2CCOCC2)/C(=C/c2ccccc2)CC1)S(C)(=O)=O,·,-39
CSc1nsc(/C=C/Nc2ccc(Cl)cc2)c1C#N,8,56*
Clc1ccc(/C=N/c2c(-c3ccco3)nc3ccccn23)cc1,17,10
COc1ccc(/C=N/NC(=O)C(C)n2cnc3ccccc3c2=O)cc1OC (stereo unspecified),·,67*
Cc1ccc(CNC(=O)C2CC3Cn4c(nc5cc6ccccc6cc54)C3N2C)o1 (stereo unspecified),0,·
CC(=O)Oc1cc2oc(=O)cc(C)c2cc1OC(C)=O,i,-23
CCOCCCn1c(=N)c(C(=O)NCc2ccc3c(c2)OCO3)cc2c(=O)n3ccccc3nc21,·,-26
SMILES,RmlCD inh mix,YopH PTP inh
Cn1c(C(=O)N2CCN(C(=O)c3ccco3)CC2)cc2c(=O)n3ccccc3nc21,96*,-29
O=C1c2ccccc2C(=O)C12OC2c1cccc2ccccc12 (stereo unspecified),·,99*
CC(C)(C)c1nnc(SCC(=O)c2ccccc2)n(N)c1=O,·,-27
Cc1ccc2c(c1)c(CC(=O)Nc1ccc(F)cc1)c(C(=O)O)n2C,-7,-29
CCOC(=O)c1sc(NC(=O)CSc2nc3c(c(=O)n2-c2ccc(F)cc2)SCC3)c(C(=O)OCC)c1C,11,-2
CN1CCN(Cc2c(O)c(Cl)cc3c(-c4ccccc4)cc(=O)oc23)CC1,-9,-31
CCOC(=O)c1sc(Nc2ccccc2)nc1C,-13,-19
Cc1ccc2nc3c(cc(C(=O)NCC4CCCO4)n3C)c(=O)n2c1 (stereo unspecified),103*,-24
O=C(Nc1cccc(Cl)c1)Nc1cccc(Cl)c1,-14,-6
COC(=O)/C(=C/c1ccco1)NC(=O)c1ccco1,·,8
CCn1c2ccccc2c2nnc(SCc3ccccc3)nc21,-2,-26
Clc1ccc2nc3ccccn3c2c1,39*,-32
COC(=O)C1C(=O)CC(C)(O)C(C(=O)OC)C1/C=C/c1ccccc1 (stereo unspecified),-62,-39
O=C(CCN(NC(=O)c1ccccc1)C1=NS(=O)(=O)c2ccccc21)NC1CCCCC1,·,-21
COc1ccc(C(=O)c2no[n+]([O-])c2C(=O)c2ccc(OC)cc2)cc1,2,-8
CCOC(=O)Oc1ccc2oc(=O)cc(C)c2c1,61,67*
